TIM10 inh = growth inhibitors of isogenic TIM10 control yeast, primary screen, counter-screen for tim10-1 yeast inhibitor project, luminescence, uHTS | 330,000 compounds, 1.4% hits | AID 463195, 2010 | S. cerevisiae TIM10 strain growth, BacTiter-Glo luminescence, 24 h | inhibition, % at 10 µM;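 active = inhibition of 40% or more at the single tested concentration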;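 also: wild-type TIM10 isogenic control strain grown at permissive 25 °C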
V-ATPase pH = regulators of yeast V-ATPase proton pumping, primary screen, pHLuorin cytosolic pH fluorescence. S. cerevisiae. response, % at 10 µM. 350,000 compounds, 0.37% hits; in the data active = response mostly above about 7.3%, no sharp cut-off; inactive = mostly below about 5.4%; also: actives read high
tim10-1 inh = growth inhibitors of tim10-1 mutant yeast, primary screen, luminescence, uHTS; S. cerevisiae tim10-1 ts strain growth, BacTiter-Glo, 24 h; inhibition, % at 20 µM; 330,000 compounds, 2.2% hits; AID 463190, 2010;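 active = inhibition of at least 40%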;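 also: mutant grown at 25 °C; 0% = DMSO wells with yeast and 100% = wells holding no yeast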
PfHsp90 set2 = growth inhibition of PfHsp90-expressing yeast, primary screen, antimalarial PfHsp90 inhibitor project, S. cerevisiae, BacTiter-Glo luminescence, single point, set 2 | BacTiter-Glo ATP, 48 h; yeast lacking PDR1 and PDR3 efflux regulators | inhibition, % at 9.4 µM | 310,000 compounds, 0.32% hits;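 active = every replicate shows inhibition above about 80%, whatever the replicate mean, limit read from the data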;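 also: 0% = DMSO neutral controls and 100% = 20 µM radicicol positive controls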
tim23-1 inh = growth inhibitors of tim23-1 mutant yeast, primary screen, luminescence, uHTS; S. cerevisiae tim23-1 growth, BacTiter-Glo luminescence, 24 h; 330,000 compounds, 1.3% hits; inhibition, % at 20 µM;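 active = growth inhibition of the mutant yeast at or above 50%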;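 also: temperature-sensitive mutant grown at 25 °C; plate controls were DMSO-treated mutant yeast for no effect and medium wells lacking yeast for full effect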
tim23-1 conf = tim23-1 mutant yeast growth inhibitors, confirmation, luminescence, single concentration; shares compounds with tim23-1 inh; 4,400 compounds, 83% hits; S. cerevisiae tim23-1 growth, BacTiter-Glo luminescence, 24 h; AID 463218, 2010; inhibition, % at 20 µM;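 active = inhibition above about 39% in either of two replicate wells at 20 µM, limit read from the data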;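 also: temperature-sensitive tim23-1 mutant grown at 25 °C; 0% = DMSO wells with yeast and 100% = medium wells without yeast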
Active calls of the source: *; . = no result given. Most compounds without a hit are left out; they make up all but 3.7% or so of the library.

SMILES | TIM10 inh | V-ATPase pH | tim10-1 inh | PfHsp90 set2 | tim23-1 inh | tim23-1 conf
COc1cc(C(C[N+](=O)[O-])c2c(C)cc3ccccn23)ccc1O (stereo not given) | 26 | 3 | 27 | 17 | 32 | .
Nc1ccc(Br)c2cccnc12 | 15 | 0 | 24 | . | -7 | .
CCCCOc1ccc(N=Nc2ccc(N)nc2N)cn1 | 36 | 3 | 37 | 16 | 80* | 70*
Cn1cccc1-c1nc2ccc(NC(=O)c3cccs3)cc2[nH]1 | 24 | 4 | 1 | -6 | 56* | 48*
Cc1cc(NCCCN2CCOCC2)n2nc(C)c(-c3ccccc3)c2n1 | 9 | 2 | 19 | -4 | 19 | .
C[C@H](NC(=O)c1ncn2c1C(=O)NC[C@H]2C)c1ccccc1 | . | 0 | . | . | . | .
COc1ccc(NC(=O)N(C)C[C@@H]2Oc3ccc(NC(=O)NC(C)C)cc3CC(=O)N([C@H](C)CO)C[C@@H]2C)cc1 | -3 | 0 | 4 | -19 | 6 | .
O=C1/C(=C\c2cccnc2)Sc2ccccc21 | 17 | 5 | 17 | -15 | 53* | 59*
O=C(Nc1ccc(N2CCCCC2)cc1)c1cncc(Br)c1 | 4 | -3 | 19 | -28 | 12 | .
O=C(Nc1ccc(NC(=O)C2CC2)nc1)c1cccnc1 | 12 | 4 | -2 | -1 | 53* | 9
COc1cc(NC(=S)Nc2ncccc2C)cc(OC)c1OC | 27 | -1 | 37 | . | 20 | .
CC1(C)Cc2c(sc(NC(=O)COc3cccc4ccccc34)c2C#N)C(C)(C)N1 | 18 | 0 | 12 | 5 | 19 | .
Cc1ccc2c(c1)nnn2C1CCN(C(=O)NC23CC4CC(CC(C4)C2)C3)CC1 | -11 | . | 11 | . | 3 | .
Fc1ccc(CCNC(=S)Nc2ccc(F)cc2)cc1 | 17 | -3 | 21 | 26 | 10 | .
Fc1cccc(CNc2ncnc3cc(Cl)ccc23)c1F | 13 | 2 | 18 | -5 | 60* | 12
COc1ccc(/C=C/C(=O)O/N=C(\N)c2cccnc2)cc1OC | -8 | 0 | 6 | -33 | 13 | .
Cc1cccc(C(=O)O/N=C(\N)c2ccc(Br)cc2)c1 | 12 | 3 | 7 | 25 | 96* | 51*
Nc1cc(S(=O)(=O)Nc2ccccc2Cl)ccc1N1CCCCC1 | 31 | -3 | 36 | -50 | 58* | 62*
COc1cc(C2C(C#N)=C(N)OC3=C2C(=O)CC(C)(C)C3)cc([N+](=O)[O-])c1O (stereo not given) | 5 | 10 | -4 | -35 | 15 | .
COc1cc(CNc2ccc(O)cc2)cc(Br)c1OCc1ccccc1 | 14 | -2 | 18 | 3 | 50* | 55*
COCC(=O)N/N=C\c1ccccc1OC/C=C/c1ccccc1 | 19 | -3 | 25 | -28 | 51* | 39*
c1ccc2[nH]c(CSc3nc4ccccc4o3)nc2c1 | 13 | -4 | -40 | -17 | 54* | 55*
O=Cc1cnc2ccccc2c1-c1ccccc1 | 2 | -2 | 12 | -21 | 63* | 58*
COc1ccc(N2Cc3ccccc3C2=O)cc1 | -8 | 2 | -18 | -7 | 15 | .
FC(F)(F)c1cc(CCN2CCNC[C@@H]2CC2CCCCC2)cc(C(F)(F)F)c1 | 11 | -3 | -10 | 10 | 65* | 48*
CCCCN(CC)c1nc(N)c2c(N)nc(OCC)cc2c1C#N | 13 | 4 | 23 | 7 | 56* | 44*
O=C(CCCCl)NC1=NN(c2ccccc2)C(=O)C1 | . | 12 | . | -1 | . | .
COc1ccc(N2CCOCC2)c(NC(=O)c2ccc(Br)o2)c1 | -6 | -1 | 30 | 20 | 52* | 39*

Screens as filed in PubChem.
